# Measurements reported in PubChem BioAssay (NCATS).
# Values without a mark were called inactive. Results filed as inconclusive are left out. A call without a number means that no potency is given here. Activity calls are given as the source filed them. Unless noted, calls come from the whole dose curve; as a rule, active = well fitted curve in the direction sought with a large enough effect; inconclusive = small, poorly fitted or top-dose-only effect, or another doubt; inactive = no such curve, though single readings can be large; an effect the other way counts as inactive or inconclusive.
# How the values were obtained:
# [1] = target: Glucocorticoid receptor (Homo sapiens) (UniProt P04150); test: GR-GFP Redistribution (AID 450;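 active = compounds whose dose series gives a full or clear partial fitted curve of increased nuclear translocation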; note: potency is the fitted concentration of half-maximal effect)
# [2] = qHTS Assay for Identification of Small Molecule Agonists for Hypoxia Response Element Signaling Pathway (AID 914; active = well fitted activation curve with a large enough effect in the signal ratio, with a control signal flat, not every such curve was filed as active; the % refers to the signal ratio; note: potency is the fitted concentration of half-maximal effect); details: ME-180 (cervical carcinoma) HRE-bla reporter, beta-lactamase ratio, CoCl2, 17 h; activation: active compounds read high
# Procedure, shortened: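 Cells were plated overnight, pin-dosed with compound in a titration series, co-stimulated with EC50 CoCl2 and incubated 17 hours at 37 degrees Celsius. CCF4 substrate was then loaded, and AC50 values came from the 460nm/530nm ratio.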
# [3] = target: Glucocorticoid receptor (Homo sapiens) (UniProt P04150); test: GR-EFC Redistribution (AID 451; calls by dose curve; note: potency is the fitted concentration of half-maximal effect); details: CHO-K1 GR-EFC translocation, beta-gal luminescence, 2 h
# Procedure, shortened: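 CHO-K1 cells expressing nuclear EA and GR-ED fragments of b-gal; compounds titrated up to 46 uM final, 2 h at 37 C. GR nuclear translocation read as complemented b-gal luminescence after 1 h RT detection.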
# [4] = target: Mitogen-activated protein kinase 10 (Mus musculus) (UniProt Q61831); test: JNK3 AlphaScreen Assay (AID 530; active = well fitted curve in either direction with a large enough effect, not every such curve was filed as active;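 note: kinase came from lysate of stimulated human HepG2 cells; signal reports phosphorylation of biotinylated GST-cJun 1-79 at Ser73 with 10 µM ATP; series mostly up to about 57 µM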)
# Procedure, shortened: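 Activity was read by AlphaScreen after JNK3-containing HepG2 lysate (cytokine pre-activated) phosphorylated biotinylated GST-cJun with 10 uM ATP at room temperature. Phospho-Ser73 cJun antibody with Protein-A acceptor beads provided detection.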
# [5] = target: 3',5'-cyclic-AMP phosphodiesterase 4B (Homo sapiens) (UniProt Q07343); test: qHTS Assay for Inhibitors of PDE-IV (AID 607; active = well fitted activation curve with a large enough effect in the main read-out, with a control signal flat, not every such curve was filed as active)
# Procedure, shortened: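 The readout is membrane depolarisation from a cAMP-sensing CNG channel, detected with a potential dye at ex 535/em 590. Cells were HEK293-derived (endogenous PDE-IV) at 1000 cells/well, titrated up to 22.9 uM final.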
# [6] = target: Cytochrome P450 2C9 (Homo sapiens) (UniProt P11712); test: qHTS Assay for Inhibitors and Substrates of Cytochrome P450 2C9 (AID 883); note: nearly all actives have a fitted effect of over 60% in size; note: potency is the fitted concentration of half-maximal effect
# Procedure, shortened: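 Human CYP2C9 (10nM) with Luciferin-H at 100uM (its KM) in 25mM KPO4; compound preincubated 10 min at 37C, then NADPH regeneration for 60 min at 37C. Luciferin read by luminescence after detection reagent; normalized to 57uM sulphaphenazole as full inhibition.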
# [7] = target: Cytochrome P450 3A4 (Homo sapiens) (UniProt P08684); test: qHTS Assay for Inhibitors and Substrates of Cytochrome P450 3A4 (AID 884); note: potency is the fitted concentration of half-maximal effect; nearly all actives have a fitted effect of over 50% in size
# Procedure, shortened: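 Luminescent readout of luciferin produced by CYP3A4 (20 nM) dealkylation of Luciferin-PPXE, 25 uM (its KM). NADPH-driven reaction ran 60 min at RT after 10 min compound preincubation; data scaled to 57 uM ketoconazole as 100% inhibition.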
# [8] = target: Cytochrome P450 3A4 (Homo sapiens) (UniProt P08684); test: qHTS Assay for Activators of Cytochrome P450 3A4 (AID 885); note: nearly all actives have a fitted effect of over 65% in size
# Procedure, shortened: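 Activators are scored by enhanced luminescence from CYP3A4 conversion of luciferin-PPXE (25uM, equal to KM) to luciferin, after 60 min at RT with an NADPH-regenerating system.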
# [9] = target: Cytochrome P450 2C19 (Homo sapiens) (UniProt P33261); test: qHTS Assay for Inhibitors and Substrates of Cytochrome P450 2C19 (AID 899); note: nearly all actives have a fitted effect of over 60% in size; note: potency is the fitted concentration of half-maximal effect
# Procedure, shortened: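 5 nM human CYP2C19 with 10uM Luciferin-H EGE (at KM) in 50mM KPO4, compound preincubated 10 min at 37C, then NADPH regeneration for 60 min at 37C. Luciferin read by luminescence after detection reagent; normalized to 57uM ketoconazole as full inhibition.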
# [10] = target: DNA dC->dU-editing enzyme APOBEC-3G (Homo sapiens) (UniProt Q9HC16); test: qHTS for inhibitors of Vif-A3G interactions: Validation (AID 588379)
# Procedure, shortened: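 Yellow fluorescence (Ex 488, Em 500-530) of Vif-coexpressing HeLa A3G-eYFP cells, scanned by Acumen cytometer, reports blocked A3G degradation. Cells plated at 700/well overnight at 37 deg C before compound addition, then a further overnight compound incubation at 37 deg C.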
# [11] = target: Cytochrome P450 2D6 (Homo sapiens) (UniProt P10635); test: qHTS Assay for Inhibitors and Substrates of Cytochrome P450 2D6 (AID 891);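 note: luciferin methyl ether substrate demethylated by CYP2D6 with NADPH regeneration; nearly all actives have a fitted effect of over 60% in size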
# Procedure, shortened: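 Luminescent read-out of luciferin formed by 5 nM human CYP2D6 demethylating 30 uM Luciferin-ME EGE (Km level) over 60 min at room temperature after NADPH regeneration addition. Data normalized to full inhibition by 1.43 uM quinidine.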
# Chain of Cytochrome P450 2C19 (Homo sapiens) (P33261 whole entry, looked up): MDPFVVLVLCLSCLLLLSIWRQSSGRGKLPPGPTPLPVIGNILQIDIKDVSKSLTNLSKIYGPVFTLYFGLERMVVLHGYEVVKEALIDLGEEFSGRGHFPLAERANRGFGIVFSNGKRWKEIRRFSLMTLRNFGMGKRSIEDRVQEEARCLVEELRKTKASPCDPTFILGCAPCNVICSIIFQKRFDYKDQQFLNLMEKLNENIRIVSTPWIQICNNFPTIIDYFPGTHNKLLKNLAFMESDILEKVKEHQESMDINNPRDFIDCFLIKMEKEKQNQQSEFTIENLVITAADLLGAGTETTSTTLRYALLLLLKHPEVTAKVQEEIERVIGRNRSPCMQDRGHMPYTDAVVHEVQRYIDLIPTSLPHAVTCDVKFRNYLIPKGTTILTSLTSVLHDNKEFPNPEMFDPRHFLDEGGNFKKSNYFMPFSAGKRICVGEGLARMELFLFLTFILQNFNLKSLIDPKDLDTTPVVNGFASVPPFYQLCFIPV
# Chain of Glucocorticoid receptor (Homo sapiens) (P04150 whole entry, looked up, the tested form may be a part): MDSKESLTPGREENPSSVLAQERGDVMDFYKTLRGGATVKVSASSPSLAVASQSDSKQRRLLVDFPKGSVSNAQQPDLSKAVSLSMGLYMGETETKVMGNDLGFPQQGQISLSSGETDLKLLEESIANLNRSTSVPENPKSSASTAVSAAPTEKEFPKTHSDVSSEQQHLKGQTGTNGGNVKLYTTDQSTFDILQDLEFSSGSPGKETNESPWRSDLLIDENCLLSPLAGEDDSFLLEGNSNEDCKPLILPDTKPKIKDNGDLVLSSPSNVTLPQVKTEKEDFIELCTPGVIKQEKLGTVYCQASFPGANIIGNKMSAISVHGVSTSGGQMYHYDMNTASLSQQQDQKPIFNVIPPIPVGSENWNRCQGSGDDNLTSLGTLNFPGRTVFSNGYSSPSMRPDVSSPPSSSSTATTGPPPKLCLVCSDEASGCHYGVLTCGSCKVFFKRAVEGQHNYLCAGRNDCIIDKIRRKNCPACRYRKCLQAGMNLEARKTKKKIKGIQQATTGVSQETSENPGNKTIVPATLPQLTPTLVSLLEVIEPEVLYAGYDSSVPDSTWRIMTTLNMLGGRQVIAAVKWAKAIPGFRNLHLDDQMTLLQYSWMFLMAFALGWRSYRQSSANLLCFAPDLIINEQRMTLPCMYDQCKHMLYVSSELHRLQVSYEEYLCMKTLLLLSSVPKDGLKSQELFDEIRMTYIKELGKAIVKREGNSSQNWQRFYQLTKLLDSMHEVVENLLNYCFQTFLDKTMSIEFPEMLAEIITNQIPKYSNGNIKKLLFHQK
# Chain of Cytochrome P450 2C9 (Homo sapiens) (P11712 whole entry, looked up): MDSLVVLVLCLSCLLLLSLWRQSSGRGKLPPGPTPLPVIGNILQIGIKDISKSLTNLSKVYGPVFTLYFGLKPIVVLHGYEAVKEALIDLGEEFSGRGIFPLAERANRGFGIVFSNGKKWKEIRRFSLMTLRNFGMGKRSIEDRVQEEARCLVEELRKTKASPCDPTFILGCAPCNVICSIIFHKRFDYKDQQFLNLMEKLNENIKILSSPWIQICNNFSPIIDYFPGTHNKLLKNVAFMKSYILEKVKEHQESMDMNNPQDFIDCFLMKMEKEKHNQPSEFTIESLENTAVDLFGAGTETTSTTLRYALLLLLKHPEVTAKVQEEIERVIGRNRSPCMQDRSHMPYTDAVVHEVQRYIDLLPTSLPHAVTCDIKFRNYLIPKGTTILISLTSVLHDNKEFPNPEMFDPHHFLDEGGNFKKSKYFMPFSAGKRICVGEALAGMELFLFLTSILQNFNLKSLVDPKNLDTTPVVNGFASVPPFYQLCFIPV
# Chain of 3',5'-cyclic-AMP phosphodiesterase 4B (Homo sapiens) (Q07343 whole entry, looked up): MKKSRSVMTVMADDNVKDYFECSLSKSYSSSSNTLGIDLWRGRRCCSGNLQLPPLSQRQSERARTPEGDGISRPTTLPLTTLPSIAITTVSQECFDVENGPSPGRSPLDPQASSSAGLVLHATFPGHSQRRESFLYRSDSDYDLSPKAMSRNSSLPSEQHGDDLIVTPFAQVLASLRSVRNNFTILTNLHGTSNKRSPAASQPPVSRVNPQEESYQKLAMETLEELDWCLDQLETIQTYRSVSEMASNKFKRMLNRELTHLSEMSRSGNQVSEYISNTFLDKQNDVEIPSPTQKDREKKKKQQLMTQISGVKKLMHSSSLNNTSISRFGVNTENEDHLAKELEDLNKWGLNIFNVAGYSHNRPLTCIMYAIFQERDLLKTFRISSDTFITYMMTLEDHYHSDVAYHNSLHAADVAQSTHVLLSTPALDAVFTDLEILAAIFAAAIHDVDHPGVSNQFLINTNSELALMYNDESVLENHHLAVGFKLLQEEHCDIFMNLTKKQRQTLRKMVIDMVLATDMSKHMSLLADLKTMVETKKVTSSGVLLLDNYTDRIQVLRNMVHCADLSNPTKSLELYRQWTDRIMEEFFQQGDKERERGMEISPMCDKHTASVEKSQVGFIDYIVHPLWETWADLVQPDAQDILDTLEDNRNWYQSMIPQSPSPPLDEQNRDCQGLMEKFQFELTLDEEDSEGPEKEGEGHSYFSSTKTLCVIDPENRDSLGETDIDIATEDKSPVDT
# Chain of Cytochrome P450 2D6 (Homo sapiens) (P10635 whole entry, looked up): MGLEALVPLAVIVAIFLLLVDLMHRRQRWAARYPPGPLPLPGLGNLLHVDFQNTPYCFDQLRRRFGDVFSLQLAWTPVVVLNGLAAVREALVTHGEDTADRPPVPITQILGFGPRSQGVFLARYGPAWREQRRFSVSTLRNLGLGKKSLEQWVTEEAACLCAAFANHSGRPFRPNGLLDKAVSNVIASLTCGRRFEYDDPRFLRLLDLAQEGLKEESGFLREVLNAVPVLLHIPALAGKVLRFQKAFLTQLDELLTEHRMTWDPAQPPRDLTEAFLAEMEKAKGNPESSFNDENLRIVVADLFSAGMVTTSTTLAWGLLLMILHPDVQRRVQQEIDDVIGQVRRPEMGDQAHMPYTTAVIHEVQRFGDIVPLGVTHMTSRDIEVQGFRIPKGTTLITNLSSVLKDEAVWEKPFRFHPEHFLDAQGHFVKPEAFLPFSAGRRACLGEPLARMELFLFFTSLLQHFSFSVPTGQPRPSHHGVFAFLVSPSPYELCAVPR
# Chain of Cytochrome P450 3A4 (Homo sapiens) (P08684 whole entry, looked up): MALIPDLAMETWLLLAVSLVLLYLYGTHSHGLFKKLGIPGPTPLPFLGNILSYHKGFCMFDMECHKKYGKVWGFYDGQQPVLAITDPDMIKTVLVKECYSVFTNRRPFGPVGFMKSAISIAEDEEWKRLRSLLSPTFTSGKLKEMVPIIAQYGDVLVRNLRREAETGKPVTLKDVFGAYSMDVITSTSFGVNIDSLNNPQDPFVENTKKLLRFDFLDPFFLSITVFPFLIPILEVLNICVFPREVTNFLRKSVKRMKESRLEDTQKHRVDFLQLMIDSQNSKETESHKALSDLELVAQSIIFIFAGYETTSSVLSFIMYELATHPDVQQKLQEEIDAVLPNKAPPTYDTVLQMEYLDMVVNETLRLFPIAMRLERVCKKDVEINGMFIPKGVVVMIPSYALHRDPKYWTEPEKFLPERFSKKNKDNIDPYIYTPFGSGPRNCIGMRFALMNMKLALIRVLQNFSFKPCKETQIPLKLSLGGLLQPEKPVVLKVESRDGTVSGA
# Chain of DNA dC->dU-editing enzyme APOBEC-3G (Homo sapiens) (Q9HC16 whole entry, looked up): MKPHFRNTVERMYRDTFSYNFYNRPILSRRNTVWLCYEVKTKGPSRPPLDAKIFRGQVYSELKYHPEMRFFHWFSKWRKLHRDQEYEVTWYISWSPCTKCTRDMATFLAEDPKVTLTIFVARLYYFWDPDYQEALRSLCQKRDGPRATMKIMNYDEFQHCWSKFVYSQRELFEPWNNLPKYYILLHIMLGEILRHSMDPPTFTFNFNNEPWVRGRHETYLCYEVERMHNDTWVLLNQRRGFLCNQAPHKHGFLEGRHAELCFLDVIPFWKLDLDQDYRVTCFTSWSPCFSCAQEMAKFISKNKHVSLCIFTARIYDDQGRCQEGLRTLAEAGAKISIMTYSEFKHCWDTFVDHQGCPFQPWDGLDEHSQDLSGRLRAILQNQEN
compound,measurement,setting,value
OCCNc1ncnc2c1c(-c1ccccc1)c(-c1ccccc1)n2Cc1ccco1,Potency,[1],> 20.6 µM
CC1(C)Cc2c(C#N)c(NCc3ccco3)nc(-c3ccco3)c2CO1,Potency,[1],> 20.6 µM
same,Potency,[2],2 µM (active)
C[C@H]1[C@H](C)CC[C@@]2(C(=O)O)CC[C@]3(C)C(=CC[C@@H]4[C@@]5(C)CC[C@H](O)C(C)(C)[C@@H]5CC[C@@]43C)[C@@H]12,Potency,[1],> 46 µM
same,Potency,[3],> 46 µM
same,Potency,[4],inactive
same,Potency,[5],inactive
O=c1c(O)c(-c2ccccc2)oc2cc(O)cc(O)c12,Potency,[1],> 46 µM
same,Potency,[3],> 46 µM
same,Potency,[4],inactive
same,Potency,[5],inactive
same,Potency,[6],3.16 µM (active)
same,Potency,[7],15.8 µM (active)
same,Potency,[8],inactive
same,Potency,[9],3.98 µM (active)
same,outcome,[10],inactive
NCCC[C@@H](CC(=O)N[C@@H]1CCNC[C@H]1C(=O)N[C@H](CC(=O)N[C@@H](CCC(=O)O)CC(=O)O)Cc1ccccc1)NC(=O)C[C@H](Cc1c[nH]c2ccccc12)NC(=O)[C@@H]1CCCC[C@H]1N,Potency,[3],> 46 µM
same,Potency,[4],inactive
same,Potency,[5],inactive
same,Potency,[6],inactive
same,Potency,[11],inactive
same,Potency,[9],inactive
C=C[C@@]1(C)C=C2CC[C@@H]3[C@](C)(CCC[C@@]3(C)C(=O)O)[C@H]2CC1,Potency,[1],> 46 µM
same,Potency,[3],> 46 µM
same,Potency,[4],inactive
same,Potency,[5],inactive
same,Potency,[6],6.31 µM (active)
same,Potency,[11],inactive
CC(=O)O[C@H]1C(=O)[C@]2(C)[C@H]([C@H](OC(=O)c3ccccc3)[C@@]3(O)C[C@H](OC(=O)[C@@H](O)[C@@H](NC(=O)c4ccccc4)c4ccccc4)C(C)=C1C3(C)C)[C@]1(OC(C)=O)CO[C@@H]1C[C@@H]2O,Potency,[1],> 46 µM
same,Potency,[4],inactive
same,Potency,[5],inactive
C[C@@H]1O[C@@H](OC[C@@H]2O[C@@H](Oc3c(-c4ccc(O)c(O)c4)oc4cc(O)cc(O)c4c3=O)[C@H](O)[C@H](O)[C@@H]2O)[C@H](O)[C@H](O)[C@@H]1O,Potency,[1],> 46 µM
same,Potency,[3],> 46 µM
same,Potency,[4],inactive
same,Potency,[5],inactive
same,Potency,[6],inactive
same,Potency,[9],inactive
CC1=CC(=O)C2=C(C)CC[C@@H]3[C@H](OC(=O)[C@H]3C)[C@H]12,Potency,[1],> 46 µM
same,Potency,[3],> 46 µM
same,Potency,[4],inactive
same,Potency,[5],inactive
